Shown are actives, neighbours in structure and some others; about 7% of the full set was active somewhere.
DRD3 antagonist – D3 dopamine receptor (human) antagonism | P35462 | D3R cells, DiscoveRx beta-arrestin luminescence, antagonist mode; stronger effect = lower value | max response, negative = inhibition, % | 360,000 compounds, 2.5% hits | AID 652054; in the data active means max response below about -50%; inconclusive means no clear call, values can overlap the other calls
Target sequence (P35462 whole entry, looked up): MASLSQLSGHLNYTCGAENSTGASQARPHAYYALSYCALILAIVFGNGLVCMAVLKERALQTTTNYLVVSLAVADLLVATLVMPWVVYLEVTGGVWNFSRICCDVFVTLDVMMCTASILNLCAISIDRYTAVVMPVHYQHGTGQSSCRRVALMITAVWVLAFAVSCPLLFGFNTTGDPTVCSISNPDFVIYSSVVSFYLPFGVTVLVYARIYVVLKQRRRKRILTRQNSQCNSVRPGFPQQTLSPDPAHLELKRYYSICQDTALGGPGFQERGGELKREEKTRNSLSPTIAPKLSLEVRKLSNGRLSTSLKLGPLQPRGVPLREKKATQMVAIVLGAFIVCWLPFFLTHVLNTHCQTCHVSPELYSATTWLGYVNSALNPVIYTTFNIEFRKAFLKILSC
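Cells plated overnight at 1500 cells/well, then exposed to library compounds with dopamine controls for 90 minutes at 37 degrees C. DiscoveRx reagent added for 30–60 minutes at room temperature; luminescence read, quantitative HTS format.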
D3 ag – activates the human D3 dopamine receptor; max activation, %; AID 652048; 410,000 compounds, 0.58% hits; D3R DiscoveRx beta-arrestin cells, luminescence, 90 min; in the data active means max activation above about 30%
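Cells at 1500/well, incubated overnight, then treated with pinned compounds (dopamine as control) for 90 min at 37 degrees C. DiscoveRx reagent added for 30 - 60 minutes at room temperature; luminescence read.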
ATXN2 expr inh – reduces ATXN2 reporter expression in HEK-293 cells. HEK-293 ATXN2-luciferase reporter, luminescence, 24 h. Potency, µM (doses to about 57 µM), actives largely listed as inhibitors. 360,000 compounds, 0.72% hits; further: nearly all actives have a fitted effect of over 55% in size
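qHTS (up to 57 uM final) was run with 24 h compound exposure of reporter cells at 37 °C. Each well was multiplexed: SteadyGlo luminescence measured ATXN2-luciferase expression after a fluorogenic Gly-Phe-AFC viability readout (25 uM final).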
a7 integrin act – integrin-mediated muscular dystrophy alleviation activation. alpha7betagal myoblasts, beta-gal FDG fluorescence, 48 h. 350,000 compounds, 0.064% hits. AID 624291. Potency, µM (highest dose often 38.3 µM), most hits filed as activators; further: nearly all actives have a fitted effect of over 60% in size
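alpha7betagal+/- myoblasts (passage 13, 250/well) treated 48 h at 37C with compounds at 1:260 dilution of DMSO stock. Lysed, then beta-galactosidase activity read as FDG fluorescence (ex 480/em 540) after 30 min, with pre-read for autofluorescence.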
IL-1B inflam inh – inhibitors of inflammasome signaling (IL-1 beta secretion); THP-1 LPS/ATP IL-1B secretion, AlphaLISA, 16 h; stronger effect = lower value; activity change, % at 57.5 µM; 360,000 compounds, 4.7% hits; in the data active means activity change below about -50%; inconclusive means mostly about -30% to -49%
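THP-1 cells pretreated 1 hr with compounds (up to 57.5 uM final), then stimulated with LPS (250 ng/mL final) plus ATP (1.25 mM final); secreted IL-1B measured by AlphaLISA after 16 hr, decreased signal indicating inhibition.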
S2 tox – cell viability loss in ATXN counter-screen | S2 cells (HEK-293 line with an ATXN2-luciferase reporter) viability, CellTiter-Fluor protease fluorescence, 24 h | Potency, µM (series often up to 56.7 µM), usual class: cytotoxic | AID 651635 | 400,000 compounds, 0.49% hits; further: nearly all actives have a fitted effect of over 40% in size
Each line names hits and unclear results; the compound was inactive in the other large screens. Unless noted, the call rests on the fitted dose curve; in most records, active means well fitted curve in the direction sought with a large enough effect; inconclusive means small, poorly fitted or top-dose-only effect, or another doubt; inactive means no such curve, though single readings can be large; an effect the other way counts as inactive or inconclusive.

Cc1ccc(N2CCN(C(=O)Nc3cccc([N+](=O)[O-])c3)CC2C)cc1 (centres undefined)	ATXN2 expr inh inconclusive, IL-1B inflam inh -71
O=c1ccc(/C=C/c2ccccc2)nn1Cc1ccc(F)cc1	IL-1B inflam inh -59.7
CSc1cccc(CN2CCCC(C(=O)Nc3cccc(-n4cccn4)c3)C2)c1 (centres undefined)	IL-1B inflam inh -66
Cc1nc(Nc2nc3c(c(=O)[nH]2)CCC3)nc2ccccc12	IL-1B inflam inh -77.4
CCOC(=O)C1=C(C)NC(C)=C(C(=O)OCC)C1/C=C/c1ccccc1OC	none
CCN(CC)CC(=O)N1c2ccccc2Sc2ccc(Cl)cc21	DRD3 antagonist inconclusive, S2 tox inconclusive
Cc1cc(C)n(CCC(=O)N/N=C/c2c(O)ccc3ccccc23)n1	S2 tox 10µM (no result: ATXN2 expr inh)
CC1CC(C)(C)CC2(C1)NC(=O)N(CC(=O)OCc1ccc(Br)cc1)C2=O (centres undefined)	none
COc1ccc(CN2C3CCCC2CC(NC(=O)Nc2ccccc2C)C3)cc1 (centres undefined)	DRD3 antagonist -91.9
COc1cc(C(C(=O)NC(C)(C)C)N(Cc2ccccc2)C(=O)c2cnccn2)cc(OC)c1OC (centres undefined)	none
CCSc1nnc(NC(=O)C(C)Sc2nc3ccccc3[nH]2)s1 (centres undefined)	none
COc1cc(N2C(=O)C=CC2=O)ccc1N1C(=O)C=CC1=O	DRD3 antagonist -67.9, ATXN2 expr inh inconclusive, IL-1B inflam inh -99.0 (no result: S2 tox)
CCCCCCSc1ccc(-c2nc3ccccn3c2NCCCC)cc1	D3 ag 81.9, IL-1B inflam inh inconclusive
O=C1c2ccccc2C(Nc2ccc(Cl)cn2)N1Cc1ccccc1 (centres undefined)	none
CCOc1ccc(CNC(=O)c2ccc(NC(=O)C3=CSCCO3)cc2)cc1	IL-1B inflam inh -53.6
COCCCNC(=S)NNC(=S)Nc1ccccc1	S2 tox inconclusive (no result: IL-1B inflam inh)
COC(=O)c1ccc(Cn2nnc3c(=O)[nH]c(C4CCCN(S(=O)(=O)c5ccccc5Cl)C4)nc32)cc1 (centres undefined)	IL-1B inflam inh inconclusive, S2 tox inconclusive
CC(=O)NCCc1nc2ccccc2n1Cc1ccc(C)cc1	none
O=C(NCc1ccccc1Cl)c1cnc2n(c1=O)CCS2	none
O=C1CCCCCN1C(=O)c1ccccc1	none
COc1ccc(Cl)cc1NC(=O)C1CCN(S(C)(=O)=O)CC1	none
COc1ccccc1-c1c(C)nn2c(N)c(-c3ccccc3)cnc12	IL-1B inflam inh -74.0
COc1ccc2c(c1)C(=O)C(=O)N2CC1COc2ccccc2O1 (centres undefined)	DRD3 antagonist inconclusive, S2 tox inconclusive
O=C(Cn1cnc2c(nnn2-c2ccccc2)c1=O)N1CCOCC1	none
Cc1onc(-c2ccccc2)c1C(=O)Nc1sccc1C#N	IL-1B inflam inh -65
COCc1cc(C)nc(SCC[N+](C)(C)CC(=O)Nc2cccc(C(F)(F)F)c2)c1C#N	IL-1B inflam inh -51
CCCc1c(-c2cccc(F)c2)ncn1CCc1ccccc1OC	IL-1B inflam inh -78, S2 tox inconclusive (no result: a7 integrin act)
Cc1ccc(C)c(N2CCN(Cc3nnnn3C3CCCCC3)CC2)c1	none
CCN1C[C@@H]2[C@@H]3C(=O)N(Cc4ccccc4)C(=O)[C@@H]3[C@](C)(C1=O)N2C(=O)c1ccccc1	D3 ag 43
Cc1ccc(C(=O)CCC(=O)OCC(=O)N(C)c2c(N)n(Cc3ccccc3)c(=O)[nH]c2=O)cc1	none
Cc1cc2ccccc2cc1CN1CCOCC1	DRD3 antagonist inconclusive
COC(=O)C1=C(C)N(Cc2cccnc2)C(=O)/C1=C\c1sccc1C	IL-1B inflam inh -53.4
CC(=O)OCCNc1cc(N2CCN(C)CC2)c2noc3c2c1C(=O)c1ccccc1-3	DRD3 antagonist -52, ATXN2 expr inh inconclusive, IL-1B inflam inh inconclusive
COc1ccc(S(=O)(=O)N2CCN(c3nc(C)cc(C)n3)CC2)cc1	none
CCN1C(=O)/C(=C\N2CCN(c3ccc(F)cc3)CC2)SC1=S	D3 ag 34
CCOC(=O)N1CCN(S(=O)(=O)c2ccc(OCC)c(C)c2)CC1	none
O=C(Nc1ccc2nc3n(c(=O)c2c1)CCCC3)c1cncc(Br)c1	none
CNc1cc([N+](=O)[O-])ccc1OCc1ccccc1	a7 integrin act 4.5µM
Cc1c(C)n(C)c2ccc(C(=O)NCCCN3CCCCC3C)cc12 (centres undefined)	IL-1B inflam inh inconclusive
OCCNCCCCOc1ccc(OCc2ccccc2)cc1	IL-1B inflam inh -81
CCCN(CC1CC1)C(=O)COC(=O)c1[nH]c(C)c(C(=O)OCC)c1C	none
CCOc1ccccc1NC(=O)CN1CCC(C(=O)c2ccc(F)cc2)CC1	DRD3 antagonist inconclusive
CCCc1[nH]nc2c1C(c1ccc(OCCN3CCOCC3)c(OC)c1)C(C#N)=C(N)O2 (centres undefined)	DRD3 antagonist -64.3, IL-1B inflam inh inconclusive
c1ccc(CNc2nc3ccccc3[nH]2)cc1	IL-1B inflam inh -60
Cc1ccc(C(=O)Nc2ccc3c(c2)OCCO3)c(C)c1	ATXN2 expr inh 5µM
COc1ccc2[nH]c3c(NCCN(C(C)C)C(C)C)ncnc3c2c1	IL-1B inflam inh -57.4
Cc1cccc(C(=O)NC2CC3CCCC(C2)N3S(=O)(=O)c2ccccc2)c1 (centres undefined)	IL-1B inflam inh -56
Cc1cc(C(C)(C)C)cc(C)c1S(=O)(=O)N1CC(=O)Nc2ccccc21	IL-1B inflam inh -63
CCOc1ccc2[nH]c3c(NCC(C)C)ncnc3c2c1	IL-1B inflam inh inconclusive
C/C(=C\c1ccccc1)C(=O)N1CCN(Cc2ccc3c(c2)OCO3)CC1	IL-1B inflam inh -69
Cc1ccc2c(c1)C(=O)C(=O)N2CC1COc2ccccc2O1 (centres undefined)	IL-1B inflam inh -93
CN(C(=O)c1ccc(N2CCCCC2)c([N+](=O)[O-])c1)C1CCS(=O)(=O)C1 (centres undefined)	none

From PubChem BioAssay
